This is a sample that favours compounds with a hit; in the whole collection about 7.2% have one here.
HEK293 cAMP ctrl: counter-screen for TSHR agonists: cAMP increase in parental HEK293. Potency, µM (top dose mostly 57.1 µM), inactives show at the top dose activation, usual class: activators. 73,000 tested, 2.5% active. AID 938. parental HEK293 CNG cAMP sensor, membrane potential fluorescence; also: % of control where 0% means no effect; nearly all actives have a fitted effect of over 55% in size
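Parental HEK 293 cells stably expressing a cAMP-gated CNG channel were loaded with membrane potential dye containing 100 uM RO 20-1724 for 60 min. Compound added for 30 min; depolarization read as fluorescence intensity at 590 nm.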
FLuc inh: inhibitors of firefly luciferase. purified firefly luciferase, luminescence, 8 min. Potency, µM (highest dose often 57.1 µM), for the others: at the top dose activity change, negative = inhibition, actives largely listed as inhibitors. 72,000 tested, 2.2% active; also: % is scaled to controls: 0 for no effect and ±100 for the full control effect; nearly all actives have a fitted effect of over 40% in size
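Luminescence read-out after 8 min at room temperature; enzyme reaction used luciferin plus 10 uM ATP (linear range) in imidazole buffer pH 7.2 with KCl, MgCl2, Tween 20 and BSA. Each sample was run as a titration.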
Tau fil binding: binders of human tau filaments. 71,000 tested, 2% active. recombinant tau filaments, thioflavin S fluorescence, 15 h; filaments grown with octadecylsulfate alongside compound. P10636. AID 596. Potency, µM (titrated, usually from 57.1 µM), without a hit: at the top dose activity change, negative = inhibition;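 also: % is scaled to controls: 0 for no effect and ±100 for the full control effect; actives lower thioflavin S fluorescence by blocking filaments or displacing dye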
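Quantitative HTS: thioflavine S signal from ODS-induced tau filaments, excited at 450 nm, emission 510 nm. Conditions: 1 uM tau, 30 uM ODS, 15 h at 37 C, pH 7.4.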
TSHR agonist: activates the human thyroid stimulating hormone receptor; Potency, µM (series often up to 57.1 µM), without a hit: top-dose activation, most hits filed as activators; HEK293-CNG-TSHR cells (CNG channel as cAMP sensor), membrane potential dye, cAMP; P16473; 73,000 tested, 0.48% active; active = well fitted activation curve with a large enough effect in the main read-out, with a control signal flat, not every such curve was filed as active; inconclusive = small, poorly fitted or top-dose-only effect, or a change in a side signal; inactive = no such curve, though single readings can be large or run the other way; % of control where 0% means no effect;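 also: the control signal comes from parental cells without the receptor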
Target sequence (P16473 whole entry, looked up): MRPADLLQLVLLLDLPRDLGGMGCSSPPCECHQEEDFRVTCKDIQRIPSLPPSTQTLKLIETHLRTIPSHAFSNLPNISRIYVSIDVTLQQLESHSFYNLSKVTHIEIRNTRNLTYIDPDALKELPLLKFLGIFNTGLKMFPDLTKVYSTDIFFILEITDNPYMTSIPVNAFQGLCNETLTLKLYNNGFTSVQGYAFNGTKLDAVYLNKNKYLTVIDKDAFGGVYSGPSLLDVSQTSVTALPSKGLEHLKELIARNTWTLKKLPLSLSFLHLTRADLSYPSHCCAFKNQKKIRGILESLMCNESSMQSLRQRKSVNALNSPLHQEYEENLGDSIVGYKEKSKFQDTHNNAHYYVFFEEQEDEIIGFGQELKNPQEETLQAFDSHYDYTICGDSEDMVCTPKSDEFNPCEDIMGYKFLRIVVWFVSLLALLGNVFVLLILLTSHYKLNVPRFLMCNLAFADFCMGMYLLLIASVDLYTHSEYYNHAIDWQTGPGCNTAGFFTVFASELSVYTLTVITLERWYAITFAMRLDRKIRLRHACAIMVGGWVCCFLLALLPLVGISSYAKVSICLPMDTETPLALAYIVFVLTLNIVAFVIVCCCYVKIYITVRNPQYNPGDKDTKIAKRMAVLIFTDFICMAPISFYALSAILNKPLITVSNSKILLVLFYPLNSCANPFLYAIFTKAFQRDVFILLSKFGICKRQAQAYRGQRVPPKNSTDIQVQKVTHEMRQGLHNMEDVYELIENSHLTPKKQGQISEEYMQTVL
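HEK 293 cells stably expressing TSHR and a cAMP-gated CNG channel; parental CNG-only cells as counterscreen. Cells preloaded 60 min with membrane potential dye plus 100 uM RO 20-1724, then compound 30 min; fluorescence read at 590 nm.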
Bst PK mod: modulators of Bacillus stearothermophilus pyruvate kinase | purified pyruvate kinase, luminescence ATP production; ribose 5-phosphate activator present at AC10 | Potency, µM | 51,000 tested, 1.2% active | AID 361; in the data active = potency below about 11 µM; inconclusive = mostly about 12 µM to 25 µM;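 the screen sought inhibitors and activators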;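 also: scaled between full activation by ribose 5 phosphate and full inhibition by luteolin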
ERK AVP block: inhibitors of vasopressin-stimulated ERK signaling pathway. HEK293-V1b, vasopressin-stimulated pERK AlphaScreen. Potency, µM (top dose mostly 57.5 µM), for the others: top-dose activity, negative = inhibition, actives largely listed as inhibitors. 72,000 tested, 0.99% active; also: % is scaled to controls: 0 for no effect and ±100 for the full control effect; nearly all actives have a fitted effect of over 55% in size
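HEK293 cells stably expressing V1b receptor, seeded overnight in 1% FBS, were treated with compounds for 30 min at 37C, then stimulated 5 min with 25 nM vasopressin; phospho-ERK read by AlphaScreen SureFire after lysis.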
Starred values were filed as active, the others as inactive; i = inactive; ? = inconclusive; . = no result shown; [ ] = dose if it differs, or a comment. Unless noted, calls follow the shape of the dose curve; as a rule, active = well fitted curve in the direction sought with a large enough effect; inconclusive = small, poorly fitted or top-dose-only effect, or another doubt; inactive = no such curve, though single readings can be large; an effect the other way counts as inactive or inconclusive. Potency is read from the fitted curve at half-maximal effect.

SMILES	HEK293 cAMP ctrl	FLuc inh	Tau fil binding	TSHR agonist	Bst PK mod	ERK AVP block
COc1cc2c(cc1OC)-c1cc(=Nc3c(C)cc(C)cc3C)n(C)c(=O)n1CC2	?	-2%	-11%	?	.	6.3µM*
COc1ccc(-c2cc(-c3cc(F)ccc3O)[nH]n2)cc1OC	-7%	13µM*	83%	8%[11.4 µM]	9.6*	32µM*
O=C(/C=C/c1ccccc1)c1ccccc1	.	10µM*	.	.	i	.
COc1cc(O)c(C(=O)/C=C/c2ccccc2)c(O)c1	2%[11.4 µM]	.	.	4%[11.4 µM]	.	10%[11.5 µM]
O=C(c1cc2nc(-c3ccccc3)cc(C(F)(F)F)n2n1)N1CCCC1	7%	1%	-9%	22%	>57	0%
CCN(CC)c1ccc(NC(=O)c2ccco2)cc1	13%	10µM*	-9%	-7%	?	-26%
Cc1cccc(-c2noc(CN(C(=O)c3ccc4c(c3)OCO4)C(C)C)n2)c1	32µM*	1%	-18%	?	>57	-3%
CC(=O)OCC1OC(C#Cc2ccccc2)C=CC1O (stereo not given)	4%[11.4 µM]	.	.	-1%[11.4 µM]	.	4%[11.5 µM]
CCOC(=O)Cc1csc(NC(=O)CSc2ncnc3c2cnn3-c2ccccc2Cl)n1	?	-2%	-4%	?	>57	40µM*
COc1cc(/C=C/C(=O)CC(=O)/C=C/c2ccc(O)c(OC)c2)ccc1O	-19%	-15%[25.5 µM]	325%	?	.	32µM*
CCN1c2ccccc2NC2C1C(C(C)=O)C(=O)N2c1ccc(Cl)cc1 (stereo not given)	14%	0%	-29%	5%	.	?
COc1ccc(CNc2ncnc3ccc(-c4cccc(NS(C)(=O)=O)c4)cc23)c(OC)c1	21%	2%[2.29 µM]	420%	19%	.	?
O=c1cc(-c2ccccc2)oc2c1ccc1ccccc12	32µM*	-1%[11.4 µM]	221%	?	.	32µM*
C=CCNC(=O)c1ccc(OC)cc1OC	12%	0%	-8%	13%	>57	-24%
Cc1occc1C(=O)Nc1cc(C(C)(C)C)on1	?	16µM*	-18%	?	.	-8%
COc1cc(N=Nc2cccc(S(N)(=O)=O)c2)c2ccccc2c1N	-11%[11.4 µM]	-5%[11.4 µM]	1.6µM*	-6%[11.4 µM]	.	17%[11.5 µM]
CCN(C1CCCCC1)S(=O)(=O)c1cc(C)ccc1OC	?	1%	-3%	?	>57	-22%
O=C(Nc1cccc2cccnc12)c1cccnc1	24%	-1%	-3%	-2%	9.7*	-7%
COCCn1c(=O)c(-c2cc(F)cc(F)c2)nc2cnc(Oc3ccc(OC)cc3)nc21	?	1%[11.4 µM]	16µM*	?	.	-16%
O=C(Nc1ccccc1)N1CC[C@@]2(CCCN(C(=O)c3ccncc3)C2)C1	7%	0%[11.4 µM]	-2%	-6%	.	4%
O=C(O)c1ccc(COc2ccc(CO)cc2Cl)cc1	5%	-23%	-6%	4%	>57	-19%
Cn1cccc1C(=O)N1CCC2(CCCN(c3ccc(-c4ccccc4)cc3)C2)CC1	-4%	1%[11.4 µM]	-10%	7%	.	-11%
COc1ccc(Oc2ncc3nc(-c4cccs4)c(=O)n(Cc4cccc(OC)c4)c3n2)cc1	?	1%[11.4 µM]	2%	?	.	86%
Cc1occc1C(=O)Nc1nnc(C(F)(F)F)s1	-1%	-4%	3%	1%	>57	-15%
O=c1cnc2cnc(N3CCOCC3)nc2n1Cc1ccc(F)cc1	2.5µM*	1%[11.4 µM]	120%	?	.	?
SMILES	HEK293 cAMP ctrl	FLuc inh	Tau fil binding	TSHR agonist	Bst PK mod	ERK AVP block
Nc1ccccc1CCCC(=O)O	-1%[11.4 µM]	0%[11.4 µM]	12%[11.4 µM]	1%[11.4 µM]	.	-4%[11.5 µM]
CC(C)CCOC(=O)/C=C/c1ccccc1	51%	.	0%	15%	.	0%
O[C@@H]1CC[C@H]2Cc3ccccc3N=C21	2%	2%[11.4 µM]	?	-3%	.	.
CC1=CC2C(CC1=O)C(C)=CCC2C(C)C (stereo not given)	.	.	.	.	.	17%
N#Cc1cccc(NC(=O)N2CCC3(CC2)CCN(C(=O)c2ccco2)CC3)c1	-2%	2%[11.4 µM]	9%	5%	.	-20%
Cc1cccn2cc(-c3ccc(F)cc3)nc12	-8%	7.9µM*	1%	5%	.	-3%
N[C@H](C(=O)O)[C@H](OCc1ccccc1)C(=O)O	2%	1%	35%	-4%	.	10%
COc1cccc(Nc2ncc3ncc(=O)n(Cc4cccs4)c3n2)c1	16µM*	0%[11.4 µM]	17%	?	.	-23%
O=C1CC(c2cccc(Cl)c2)Cc2nc(N3CCOCC3)ncc21 (stereo not given)	5µM*	2%	10%	?	>57	?
O=C1CC(c2cccc(Cl)c2)Cc2nc(N3CCN(c4ccccc4)CC3)ncc21 (stereo not given)	?	2%	-12%	?	>57	-10%
COc1ccc(-c2csc(N3CCC(C(N)=O)(N4CCCCC4)CC3)n2)cc1	8%	1%	55%	19%	>57	25µM*
O=C(NC1=NCCS1)c1cc2ccccc2o1	1%[11.4 µM]	5µM*	10%[11.4 µM]	.	.	-8%
FC(F)(F)c1ccccc1-c1cc(NCc2cccs2)ncn1	?	1%[2.29 µM]	-1%	?	.	-11%
O=S(=O)(c1ccccc1)N1CCC2(CCN(Cc3nccs3)CC2)CC1	10%	-1%[11.4 µM]	28%	-1%	.	?
COCCn1c(C(=O)N2CCCC2)cc2c1C[C@H]1CN(C(=O)c3ccccc3)[C@@](Cc3ccc(F)cc3)(C(=O)OC)[C@@H]21	13µM*	.	2%	?	.	-8%
CC(C)C[C@@H](CC(=O)N[C@@H](CCC(=O)O)CC(=O)O)NC(=O)[C@@H]1CCCC[C@H]1NC(=O)C[C@H](CCCN)NC(=O)C[C@H](CO)NC(=O)[C@@H]1CCCC[C@H]1N	12%	.	-23%	25%	.	.
CCOc1ccc(-c2cc(C(=O)N3CCN(C)CC3)c3ccccc3n2)cc1	20%	2µM*	-16%	10%	3.1*	-28%
c1csc(-c2ncc3ccccn23)c1	0%	-3%	26%	-4%	.	-13%
